The sample as a whole holds a higher share of hits than the screen did.
FECH inh – inhibitors of human ferrochelatase. purified FECH, Ni-mesoporphyrin absorbance 550 nm. calls only at 10 µM (by protocol). 3.3% of 20,000 active;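 active = enzyme reaction rate more than 3 SD below the solvent-only control wells on the same plate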;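 note: lower slope than DMSO wells means FECH inhibition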
Target sequence (P22830 whole entry, looked up): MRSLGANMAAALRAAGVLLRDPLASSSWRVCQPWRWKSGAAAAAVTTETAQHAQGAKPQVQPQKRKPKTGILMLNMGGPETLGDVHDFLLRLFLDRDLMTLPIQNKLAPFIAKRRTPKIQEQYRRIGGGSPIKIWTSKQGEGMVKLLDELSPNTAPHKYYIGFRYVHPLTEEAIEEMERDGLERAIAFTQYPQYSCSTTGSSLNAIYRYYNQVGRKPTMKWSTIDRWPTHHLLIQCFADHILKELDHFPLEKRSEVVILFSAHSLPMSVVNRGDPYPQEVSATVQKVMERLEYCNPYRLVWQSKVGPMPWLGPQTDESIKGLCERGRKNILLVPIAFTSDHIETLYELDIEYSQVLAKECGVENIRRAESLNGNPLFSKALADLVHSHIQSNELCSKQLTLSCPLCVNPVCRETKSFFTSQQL
Calls only.

CC(C)(C)c1ncc2c(n1)CN(C(=O)CCn1nnc3ccccc31)C2 was read as FECH inh inactive.
Cc1ccsc1[C@@H]1CCN(Cc2ccncc2F)C[C@H]1O was read as FECH inh inactive.
`CCOCCCNC(=O)CN1c2ccc(CC)cc2-c2ccccc2S1(=O)=O` gave FECH inh active.
Screening COc1cccc(NC(=O)CN2CCCN(Cc3cccc(C)c3)S2(=O)=O)c1 returned FECH inh active.
`CC(=O)Nc1c2n(c3ccccc13)CC(C)(C(=O)NC1CCCC1)N(Cc1ccc(Cl)cc1)C2=O` (stereo not drawn) gave FECH inh inactive.
For CN(C)C(=O)c1cc(-c2cnn(-c3ccccc3F)c2)nc2cc(F)ccc12 the results were FECH inh inactive.
Screening COc1cccc(-c2[nH]ncc2C(=O)N2CCC3(CCNC(=O)CC3)CC2)c1 returned FECH inh inactive.
CCc1cccc(C)c1NC(=O)CN1CCCN(Cc2cccc(C)c2)S1(=O)=O was read as FECH inh active.
CC(C)c1nccc(CN(C)C(C)c2cccs2)n1 (stereo not drawn) was read as FECH inh inactive.
`CCOC(=O)Cn1c(=O)c2cnc(-c3ccc(OC)cc3)nc2n(C)c1=O` gave FECH inh inactive.
`COc1ccccc1N1CCN(S(=O)(=O)c2cc(N3C(=O)CCS3(=O)=O)ccc2C)CC1` gave FECH inh inactive.
Screening CC1=C(C(=O)NCCOc2cccc3ccc(C)nc23)C(C)NC(=O)N1 (stereo not drawn) returned FECH inh inactive.
Screening CN(CCNC(=O)C1CCN(c2ncnc3c2nc2n3CCCCC2)CC1)Cc1ccccc1 returned FECH inh active.
Screening Cc1noc(C)c1S(=O)(=O)N1CCN(c2cc(-c3ccccc3)ncn2)CC1 returned FECH inh inactive.
`Cc1ccc(Cl)cc1NC(=O)CN1CCCN(Cc2ccccc2)S1(=O)=O` gave FECH inh inactive.
For C/C=C/Cc1nnc(C(=O)N2CCCC(CO)(CC(C)C)C2)o1 (stereo not drawn) the results were FECH inh inactive.
For CCc1csc(CNC(=O)c2cc(C3CC3)[nH]n2)n1 the results were FECH inh inactive.
For Cc1ccc(CN2CCN(CC(=O)Nc3ccc(C)c(C)c3)S2(=O)=O)cc1 the results were FECH inh inactive.
Screening Cc1cc(C)c(CN2CCC3(CCNC(=O)CC3)CC2)c(C)c1 returned FECH inh active.
`O=C(NCc1ccccc1)C1CCN(c2ncnc3c2nc2n3CCCCC2)CC1` gave FECH inh inactive.
For O=C(NC1CCCC1)c1nc[nH]c1C(=O)NC1CC1 the results were FECH inh inactive.
For Cc1ccc(NC(=O)CN2c3ccc(Br)cc3-c3ccccc3S2(=O)=O)cc1C the results were FECH inh active.
Screening CCCS(=O)(=O)N1CCN(c2nc(C)cc(N3CCOCC3)n2)CC1 returned FECH inh inactive.
`Cc1cc(N2CCN(CCc3ccncc3)CC2)nc(-c2cccnc2)n1` gave FECH inh inactive.
For CC(C)Cn1ccnc1-c1ccccc1Cn1cccn1 the results were FECH inh inactive.
COc1ccc(OC)c(NC(=O)CN2CCCN(Cc3ccc(C)cc3)S2(=O)=O)c1 was read as FECH inh inactive.
COc1ccc(NC(=O)Cn2c(C(=O)OC(C)C)cc3ccsc32)cc1 was read as FECH inh inactive.
`CCc1ccc(C2=C(C)C(=O)N(CC(=O)Nc3ccc(C)c(F)c3)S2(=O)=O)cc1` gave FECH inh inactive.
Screening Cc1ccc(-c2cc(=O)[nH]cn2)cc1 returned FECH inh inactive.
`Cc1cccc(N(Cc2nc3nc(C)cc(C)n3n2)S(=O)(=O)c2ccccc2)c1` gave FECH inh inactive.
COc1ccc([C@@H](C)NC(=O)[C@@H]2C[C@H](NC(=O)c3cccc(C)c3)CN2C)cc1 was read as FECH inh inactive.
`COc1cccc(N2CCN(S(=O)(=O)c3cc(C(=O)N4CCCC4)cs3)CC2)c1` gave FECH inh inactive.
For Cc1ccc(C2(O)CCN(Cc3ccc(-c4ccn[nH]4)o3)CC2)nc1 the results were FECH inh inactive.
For COc1cccc(S(=O)(=O)N2CCN(Cc3nc4cccnc4n3-c3cccc(C)c3)CC2)c1 the results were FECH inh inactive.
For C=CCn1cc(CN2CCC(c3ccnc(-c4cccc(O)c4)c3)C2)c(C)n1 (stereo not drawn) the results were FECH inh inactive.
Cc1cc(C)c(NC(=O)CN2CCN(Cc3ccc(F)cc3Cl)S2(=O)=O)c(C)c1 was read as FECH inh inactive.
Cc1ccc(C(C)NC(=O)CN2CCS(=O)(=O)CC2)cc1 (stereo not drawn) was read as FECH inh inactive.
`Cc1cccc(C(C)C)c1NC(=O)CN1c2ccc(Br)cc2-c2ccccc2S1(=O)=O` gave FECH inh inactive.
For O=S(=O)(c1cccc(C(F)(F)F)c1)N1CC(c2ccncc2)C1 the results were FECH inh inactive.
`CCc1cc(Sc2ccc(NC(=O)Nc3ccc(Cl)cc3)cc2)n2ncnc2n1` gave FECH inh active.
O=C(CN1c2ccc(Br)cc2-c2ccccc2S1(=O)=O)NC1CC1 was read as FECH inh active.
Screening CCN(CCc1ccncc1)S(=O)(=O)c1ccc(N2C(=O)CCS2(=O)=O)cc1 returned FECH inh inactive.
Screening Nc1nc(-c2ccc(-c3ccccc3CO)cc2)cs1 returned FECH inh inactive.
`Cc1nc2ccc(C(=O)Nc3cnc4n3CCCC4)cc2nc1C` gave FECH inh inactive.
For COc1ccc(Nc2cc(C)nc(Nc3ccc(NC(=O)c4cc(Cl)ccc4OC)cc3)n2)cc1 the results were FECH inh inactive.
CCCc1c(C)nc2ncnn2c1Sc1ccc(NC(=O)c2c(OC)cccc2OC)cc1 was read as FECH inh inactive.
Screening CSc1nc(NCc2ccc(Cl)cc2)c(C#N)c(-c2ccccc2)n1 returned FECH inh inactive.
For CCC(=O)Nc1ccccc1-c1nnc(SCC(=O)Nc2ccc(C)cc2)[nH]c1=O the results were FECH inh inactive.
Screening CC1CCN(C(=O)C2CCC(Cn3c(=O)c4sccc4n(CC(=O)NC(C)C)c3=O)CC2)CC1 (stereo not drawn) returned FECH inh inactive.
Cc1cccc(C)c1NC(=O)CN1CCN(Cc2ccccc2Cl)S1(=O)=O was read as FECH inh inactive.
`COc1ccc(CNc2nc3nc(CNc4ccc(F)cc4)cc(=O)n3[nH]2)cc1` gave FECH inh active.
`Cc1[nH]ncc1CNC(=O)c1ccc(CN2C(=O)CCn3nc(-c4cccc(Cl)c4)cc32)cc1` gave FECH inh inactive.
CCCNCc1cc(=O)n2[nH]c(NCc3ccccc3)nc2n1 was read as FECH inh inactive.
`Cc1cc(N(C)C)nc(N2CCN(S(=O)(=O)c3ccccc3)CC2)n1` gave FECH inh active.
COc1ccc(NC(=O)CN2CCN(Cc3ccccc3C)S2(=O)=O)cc1OC was read as FECH inh active.
`Cc1ccc(-c2cc(C(=O)Nc3ccc(S(N)(=O)=O)cc3)no2)cc1C` gave FECH inh active.
`COc1ccc(C(=O)Nc2ccccc2SCc2cc(=O)n3c(ncn3C(C)C)n2)cc1OC` gave FECH inh inactive.
Screening O=S(=O)(Nc1nc2n(n1)C(c1c(F)cccc1Cl)C=C(c1ccccc1)N2)c1ccccc1 (stereo not drawn) returned FECH inh active.
